# KCNQ2 pot: potentiators of rat KCNQ2 potassium channel | O88943 | CHO-K1 KCNQ2, FluxOR thallium flux fluorescence; stronger effect = higher value | B-score at 10 µM | hit rate 0.54% among 310,000 | AID 2239;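 active means fluorescence ratio B-score at least 3 SD of library B-scores, with initial fluorescence B-score within 3 of them, cut at about 5.3 in these data; same plate scores as AID 2156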;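 further: B-score of peak minus minimum over baseline fluorescence ratio after K+ and Tl+ stimulus; positive B-score means potentiation of KCNQ2 with more thallium influx and brighter signal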
# Target sequence (O88943 whole entry, looked up): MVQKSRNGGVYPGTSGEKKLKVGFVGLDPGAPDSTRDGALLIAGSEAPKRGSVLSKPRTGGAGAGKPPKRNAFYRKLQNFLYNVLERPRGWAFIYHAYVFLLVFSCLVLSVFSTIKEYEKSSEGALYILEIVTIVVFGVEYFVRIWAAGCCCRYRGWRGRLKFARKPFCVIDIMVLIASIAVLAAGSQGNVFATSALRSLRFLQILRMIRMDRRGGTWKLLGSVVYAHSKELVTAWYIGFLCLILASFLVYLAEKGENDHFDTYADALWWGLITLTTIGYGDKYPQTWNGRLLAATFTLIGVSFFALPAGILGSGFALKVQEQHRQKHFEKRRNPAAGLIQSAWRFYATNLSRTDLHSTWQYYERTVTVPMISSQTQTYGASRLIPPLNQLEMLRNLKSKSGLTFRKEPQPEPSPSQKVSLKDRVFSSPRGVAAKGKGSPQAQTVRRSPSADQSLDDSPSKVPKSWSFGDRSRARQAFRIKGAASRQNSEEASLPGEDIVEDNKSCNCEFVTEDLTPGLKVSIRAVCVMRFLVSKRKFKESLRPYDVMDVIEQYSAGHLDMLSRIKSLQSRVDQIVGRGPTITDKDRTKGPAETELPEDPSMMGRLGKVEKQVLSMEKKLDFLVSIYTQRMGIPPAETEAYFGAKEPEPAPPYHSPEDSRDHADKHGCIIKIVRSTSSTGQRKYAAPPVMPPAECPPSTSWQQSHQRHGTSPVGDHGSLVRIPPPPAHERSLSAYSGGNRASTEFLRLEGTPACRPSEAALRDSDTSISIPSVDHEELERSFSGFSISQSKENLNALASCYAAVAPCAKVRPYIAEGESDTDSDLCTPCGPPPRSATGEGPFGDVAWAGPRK
# KCNQ2 inh: inhibitors of rat KCNQ2 potassium channel; CHO-K1 KCNQ2, FluxOR thallium flux, 20 min; stronger effect = lower value; B-score at 10 µM; hit rate 1.1% among 310,000; AID 2156;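 active means fluorescence ratio B-score at most minus 3 library SDs, with starting brightness B-score within 2 library SDs, cut at about -5.5 in these data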
# Kir21 confirm: confirmation of mouse Kir2.1 potassium channel inhibitors; hit rate 41% among 2,300; Kir2.1-expressing cells, FluxOR thallium flux fluorescence; stronger effect = lower value; shares compounds with KCNQ2 pot; AID 2032; Tl flux remaining, % of negative control (stronger effect = lower value), % at 10 µM;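 active means Primary-screen hit whose thallium flux fell at least 3 control SD below untreated wells in both duplicates, with normal baseline fluorescence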;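 further: 0% = blank wells without stimulus and 100% = stimulated no-compound controls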
# HEK293 Tl flux: alters thallium flux in parental HEK293 cells, Kir2.1 counter-screen; shares compounds with KCNQ2 pot; FluxOR thallium flux fluorescence; 0% = unstimulated blank wells; FluxOR signal as % of negative control (100 = no effect), % at 10 µM; hit rate 19% among 2,300; AID 2105;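 active means dye signal at least 3 control SD above or below untreated wells in both duplicates, raw fluorescence within 3, either direction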;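 further: percent is based on the flux ratio of peak minus minimum fluorescence over baseline F0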
# CHO-K1 ctr: alters thallium flux in parental CHO-K1 cells, KCNQ2 counter-screen; shares compounds with KCNQ2 pot; FluxOR thallium flux fluorescence; zero = vehicle mean+3SD, 100% = vehicle-minus-blank window; activity increase over 3SD of controls, % at 10 µM; hit rate 43% among 1,200; AID 2282;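 active means signal rise of at least 3 SD above the untreated control mean, in both duplicate wells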;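 further: counter screen of KCNQ2 potentiator hits so any rise reflects channel-independent effects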
# KCNQ1 sel pot: selectivity of KCNQ2 potentiators: effect on human KCNQ1 | activation over 3SD threshold, % at 10 µM | hit rate 28% among 1,200 | shares compounds with KCNQ2 pot | CHO KCNQ1 stable, FluxOR thallium flux fluorescence; beyond 3SD, as % of vehicle-control signal;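 active means fluorescence ratio rise of at least 3 SD of vehicle wells above their mean, in both replicate wells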;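 further: 0% = vehicle mean plus 3 SD and 100% = vehicle minus unstimulated blank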
# KCNQ2 pot conf: rat KCNQ2 channel potentiator confirmation | shares compounds with KCNQ2 pot | potentiation, less the hit threshold, % at 10 µM | hit rate 68% among 1,200 | CHO-KCNQ2 cells, FluxOR thallium flux fluorescence;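 active means fluorescence ratio rising 3 SD or more over the vehicle control mean in both replicates, plus primary screen hit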;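 further: peak minus minimum thallium fluorescence divided by baseline after K/Tl stimulus; 0% = vehicle mean plus 3 SD and 100% = vehicle minus unstimulated blank difference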
# Kir2-1 sel: selectivity of KCNQ2 potentiators: effect on mouse Kir2.1. shares compounds with KCNQ2 pot. HEK293 Kir2.1, FluxOR thallium flux fluorescence. activity over 3SD threshold, % at 10 µM. hit rate 2% among 1,200. AID 2345;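 active means fluorescence ratio rise of at least 3 SD above the vehicle-control mean, seen in both replicates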;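 further: 0% = vehicle mean plus 3 SD and 100% = vehicle minus no-stimulus blank window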
# KCNQ2 W236L pot: potentiates the retigabine-insensitive rat KCNQ2 W236L mutant channel; shares compounds with KCNQ2 pot; CHO KCNQ2-W236L, automated patch clamp current; current increase over 3SD of negative controls (%), stronger effect = higher value, % at 25 µM; hit rate 10% among 940;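 active means current increase at least 3 SD of the untreated controls above them in both duplicate recordings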
# The depositor's hits bear a star; i = inactive; nt = not tested or not shown. An excerpt weighted towards active compounds, which were near 1.6% of everything screened.
SMILES,KCNQ2 pot,KCNQ2 inh,Kir21 confirm,HEK293 Tl flux,others
Cc1ccc(/C=N/N2C(=S)SC(C)(C)C2N(O)C(=O)Nc2ccc([N+](=O)[O-])cc2)cc1 (stereo unspecified),nt,i,nt,nt,
Cc1ccc(-c2cnc(C3CC3)o2)cc1S(=O)(=O)Nc1ccccc1,nt,i,nt,nt,
O=C(/C=C/c1ccccc1Cl)c1ccccc(=O)c1O,8.4*,i,i,153%*,CHO-K1 ctr=-4;KCNQ1 sel pot=4.1*;KCNQ2 pot conf=-6;Kir2-1 sel=-45
COc1ccccc1N1CCN(C(=O)c2ccc3c(c2)NC(=O)C(CSCc2ccccc2C)N3)CC1 (stereo unspecified),nt,i,nt,nt,
O=c1[nH]sc2ccccc12,6.7*,i,i,i,CHO-K1 ctr=8.6*;KCNQ1 sel pot=-10;KCNQ2 pot conf=-8;Kir2-1 sel=-45;KCNQ2 W236L pot=i
CN(Cc1ccccc1)C(=O)COc1cccnc1[N+](=O)[O-],0.33,i,nt,nt,
O=C(Cc1ccc(Cl)c(Cl)c1)Nc1ccccc1N1CCCC1,7.2*,i,i,i,CHO-K1 ctr=103*;KCNQ1 sel pot=-13;KCNQ2 pot conf=56*;Kir2-1 sel=-50;KCNQ2 W236L pot=i
C=C1SC(=Nc2c(C)cccc2Cl)N(C(=O)c2sc3ccccc3c2Cl)C12CCCCC2,nt,i,nt,nt,
Cc1cccc(CS(=O)(=O)c2ncc(Cl)c(C(=O)Nc3nnc(C(C)C)s3)n2)c1,13*,i,nt,nt,CHO-K1 ctr=-10;KCNQ1 sel pot=-6;KCNQ2 pot conf=99*;Kir2-1 sel=-64;KCNQ2 W236L pot=49%*
CCOc1ccc(NS(=O)(=O)c2ccc(OC)c(C)c2)cc1,0.35,i,i,i,
COc1cc(CNCc2ccccn2)ccc1OCc1ccc(Cl)cc1,1.3,i,nt,nt,
COc1ccc(CCNC(=O)c2cc3c(cc2Cl)N2CCCCCC2=NS3(=O)=O)cc1,0.82,i,nt,nt,
CC(C)CC(NS(=O)(=O)OCC(Cl)(Cl)Cl)c1ccccc1 (stereo unspecified),nt,i,nt,nt,
Cc1onc(-c2ccccc2Cl)c1C(=O)Nc1ccccc1O,nt,i,nt,nt,
Cc1ccc(CC2C(=O)N(c3nc(C)cc(C)n3)C(=O)C2C)cc1 (stereo unspecified),nt,i,nt,nt,
CCOc1ccc(CN2CCC(Cc3ccccc3)CC2)cc1,0.4,i,41%*,i,
CCc1nc(SCC(=O)c2ccccc2)c2c(=O)n(C)c(=O)n(C)c2n1,5.4*,i,i,i,CHO-K1 ctr=-25;KCNQ1 sel pot=-19;KCNQ2 pot conf=5.8*;Kir2-1 sel=-23;KCNQ2 W236L pot=i
Cc1nnc(NC(=O)c2nc(S(=O)(=O)Cc3ccccc3)ncc2Cl)s1,14*,i,i,i,CHO-K1 ctr=3.1*;KCNQ1 sel pot=46*;KCNQ2 pot conf=58*;Kir2-1 sel=-29;KCNQ2 W236L pot=23%*
CCOc1nc(C)cc(C)c1S(=O)(=O)c1ccc(Cl)cc1,1.1,i,52%*,i,
O=C1c2ccccc2C(=O)N1CCC(c1ccc(F)cc1)c1ccco1 (stereo unspecified),nt,i,nt,nt,
COc1ccc(-c2noc(CNC(=O)CCN3C(=O)[C@H]4CC=CC[C@H]4C3=O)n2)cc1,0.04,i,nt,nt,
COc1cc(NC(=O)C2CCC(CNS(=O)(=O)c3csc(C(N)=O)c3)CC2)cc(OC)c1 (stereo unspecified),0.28,i,nt,nt,
N#Cc1cnn2ccc(-c3ccc4c(c3)CCC4)nc12,0.71,i,nt,nt,
CC1CCC(n2c(=S)[nH]c3ccccc3c2=O)CC1 (stereo unspecified),11*,i,i,i,CHO-K1 ctr=-1;KCNQ1 sel pot=83*;KCNQ2 pot conf=27*;Kir2-1 sel=-27;KCNQ2 W236L pot=i
Cc1cc(C)nc(SCC(=O)N2CCc3ccccc32)n1,nt,i,nt,nt,
SMILES,KCNQ2 pot,KCNQ2 inh,Kir21 confirm,HEK293 Tl flux,others
C=C(C)C(=O)OCC(O)COc1ccc(C(C)(C)c2ccc(OCC(O)COC(=O)C(=C)C)cc2)cc1 (stereo unspecified),nt,i,nt,nt,
Cc1cc2c(ncn2C(C)C)c(NS(=O)(=O)c2ccc(F)cc2)c1C,5.3*,i,i,i,CHO-K1 ctr=-15;KCNQ1 sel pot=9.7*;KCNQ2 pot conf=4.3*;Kir2-1 sel=-41;KCNQ2 W236L pot=i
CC(C)(C)c1cc(Cl)ccc1OCCOCCN1CCCC1,nt,i,39%*,i,
Cc1ccc(C(CCNC(C)c2cccs2)c2ccco2)cc1 (stereo unspecified),nt,i,36%*,i,
CC(C)n1c(NCc2nc3ccccc3n2C)nc2ccccc21,nt,i,nt,nt,
OCCCn1c(C2CCCN2c2nc(-c3ccc(F)cc3)cs2)nc2cc(Cl)c(N3CCCCC3)cc21 (stereo unspecified),10*,i,i,i,CHO-K1 ctr=-13;KCNQ1 sel pot=-8;KCNQ2 pot conf=55*;Kir2-1 sel=-25;KCNQ2 W236L pot=i
Cc1occc1C(=O)NC(C)CCc1ccccc1 (stereo unspecified),0.55,i,nt,nt,
Cc1cccc(OCC(O)CN2CCc3ccccc3C2)c1 (stereo unspecified),1.3,i,42%*,i,
C/C(CCS(=O)(=O)c1ccccc1)=N/O,0.92,i,nt,nt,
CCc1ccc(C(C)NC(=O)C2CCCC2)cc1 (stereo unspecified),12*,i,i,i,CHO-K1 ctr=9.3*;KCNQ1 sel pot=-12;KCNQ2 pot conf=18*;Kir2-1 sel=-16;KCNQ2 W236L pot=i
CCOC(=O)C(=CNc1nc(-c2ccccc2)c(C(=O)Nc2ccc(-c3ccccc3)cc2)s1)C(=O)OCC,1.6,i,nt,nt,
C=CCSC1=N/C(=C/c2ccsc2)C(=O)N1c1ccccc1,nt,i,nt,nt,
COc1ccccc1N1CCN(C(=O)c2oc3ccc(Br)cc3c2C)CC1,nt,i,nt,nt,
CN(c1ccc(Cl)cc1)c1cc(=O)n(C)c2ccccc12,nt,i,i,i,
COC(=O)[C@@H]1CCCN1C(=O)CCc1nnc(CCC2CCCCC2)o1,0.71,i,nt,nt,
CCC(=O)Nc1ccc(NC(=O)C23CC4CC(CC(C4)C2)C3)cn1,nt,i,nt,nt,
COC(=O)c1c(NC(NC(C)=O)C(Cl)(Cl)Cl)sc2c1CCCC2 (stereo unspecified),nt,i,nt,nt,
CC(C)C(C)(C#N)NC(=O)CSc1nnc(-c2ccccc2)o1 (stereo unspecified),nt,i,nt,nt,
CCn1c(CCNC(=O)c2ccc(OC)cc2)nnc1SCc1ccc(Cl)c(Cl)c1,nt,i,67%*,i,
CCC(C)(C)NC(=O)c1ccccc1Oc1ccccc1,nt,i,nt,nt,
O=S(=O)(NCc1ccco1)c1ccc(Cl)nc1,1.5,i,nt,nt,
Cc1ccc2cc(NC(=O)c3ccccc3C)ccc2n1,nt,i,nt,nt,
Cc1c(C(=O)O)sc2[nH]c(=O)n(Cc3ccccc3)c(=O)c12,1.2,i,nt,nt,
O=C(c1ccncc1)N(c1ccc2oc3c(c2c1)CCCC3)S(=O)(=O)c1cccc([N+](=O)[O-])c1,nt,i,nt,nt,
CCCCC(CC)CNS(=O)(=O)c1ccc2c(c1)CCN2C(=O)CCC(=O)O (stereo unspecified),nt,i,i,i,
CCCc1nc2sc3c(c2c(=O)n1NC(=O)CCC(=O)OC)CCCC3,9.3*,i,i,i,CHO-K1 ctr=6.2*;KCNQ1 sel pot=3.4*;KCNQ2 pot conf=31*;Kir2-1 sel=-25;KCNQ2 W236L pot=i
Cc1cccc(C(=O)Nc2ccc(O)c3c(=O)cc(-c4ccccc4Cl)oc23)c1,nt,i,nt,nt,
CCCCN(C(=O)NCCCCCCNC(=O)N(CCCC)C1CCS(=O)(=O)C1)C1CCS(=O)(=O)C1 (stereo unspecified),nt,i,nt,nt,
COc1ccc(/C=N/n2cncn2)cc1Cn1nc(C)c([N+](=O)[O-])c1C,nt,i,nt,nt,

# Assay outcomes: PubChem BioAssay, Johns Hopkins Ion Channel Center
